IL-2 act = IL-2 activation; AID 652025; IL-2 activation reporter assay, cell-based qHTS; stimulated with anti-CD3/CD4/CD28 beads; in transgenic mouse T cells; 360,000 tested, 0.065% active; activation, % (series mostly up to about 46 µM); in the data active = activation above about 50%; inconclusive = mostly about 30% to 49%; note: 0% is about no effect
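EGFP and DsRed fluorescence is measured by plate cytometry in unstimulated transgenic mouse T cells exposed to compound for 60 minutes, then stimulated 18 hours at 37 degrees C with anti-CD3/anti-CD4 beads plus anti-CD28.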
ClpP mod = qHTS Assay for Activators of ClpP. 340,000 tested, 1.9% active. Potency, µM (series often up to 57.5 µM), for the others: at the top dose activity change, negative = active. ATP-dependent Clp protease proteolytic subunit (Bacillus subtilis (strain 168)), P80244. AID 651965, 2013. purified B. subtilis ClpP, FRET peptide cleavage, 20 min; active = well fitted falling curve with a large enough effect; inconclusive = small, poorly fitted or top-dose-only effect; inactive = no such curve, though single readings can be large or run the other way; note: potency is the fitted concentration of half-maximal effect; the source files actives as falling curves though it sought activators and does not explain the sign; nearly all actives have a fitted effect of over 65% in size
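ClpP 10 microg/mL final, pH 8 Tris/KCl buffer with BSA, glycerol, Tween-20; compound pinned in; FRET-FV substrate; RT 20 min; Ex320/Em430; ΔFRET vs ADEP 5.8 microM, DMSO, no enzyme.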
PKM2 act = activators of human pyruvate kinase M2. Potency, µM (series often up to 57.5 µM), inactives show at the highest dose activation, actives largely listed as activators. AID 1631. P14618. purified PKM2, Kinase-Glo ATP luminescence, activation; response scale: 0% is enzyme alone, no compound. 260,000 tested, 0.34% active; note: potency is the fitted concentration of half-maximal effect; % is set by controls: 0 for no effect and ±100 for the full control effect; nearly all actives have a fitted effect of over 55% in size
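Kinase-Glo luminescence reports ATP generated from ADP (0.1 mM) and PEP (0.5 mM) by purified hPK-M2 after 1 h at room temperature, pH 7.2 imidazole buffer; intermediate enzyme activity allows detecting inhibitors and activators.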
Pin1 inhibitor = blocks the human prolyl isomerase Pin1; AID 504891; Q13526; Pin1 FP peptide displacement, HiFluor488, 10 min; Potency, µM (doses to about 115 µM), for inactives: top-dose activity, negative = inhibition, actives largely listed as inhibitors; 390,000 tested, 0.009% active; active = well fitted inhibition curve with a large enough effect in the polarisation, with a control signal flat, not every such curve was filed as active; inconclusive = small, poorly fitted or top-dose-only effect, or effect the other way, or a change in a side signal; inactive = no such curve, though single readings can be large or run the other way; the % refers to the polarisation; note: potency is the fitted concentration of half-maximal effect; % is set by controls: 0 for no effect and ±100 for the full control effect
Target sequence (Q13526 whole entry, looked up): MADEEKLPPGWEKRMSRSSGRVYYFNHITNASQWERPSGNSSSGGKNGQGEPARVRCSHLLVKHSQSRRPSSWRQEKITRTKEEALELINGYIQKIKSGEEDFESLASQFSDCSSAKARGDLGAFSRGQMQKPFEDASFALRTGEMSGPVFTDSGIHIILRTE
Integrin act MD = activates integrin-mediated alleviation for muscular dystrophy; alpha7betagal myoblasts, beta-gal FDG fluorescence, 48 h; Potency, µM (titrated, usually from 38.3 µM), for the others: at the highest dose activation, hits mostly activators; 350,000 tested, 0.064% active; AID 624291;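 note: potency is the fitted concentration of half-maximal effect; 100% = response of the positive control SU9516; nearly all actives have a fitted effect of over 60% in size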
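alpha7betagal+/- myoblasts (passage 13, 250/well) treated 48 h at 37C with compounds at 1:260 dilution of DMSO stock. Lysed, then beta-galactosidase activity read as FDG fluorescence (ex 480/em 540) after 30 min, with pre-read for autofluorescence.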
USP2a block = USP2a (human) protease inhibition; O75604; USP2 core, Ub-CHOP2 coupled fluorogenic reporter, 485/531; Potency, µM (titrated, usually from 38.3 µM), without a hit: at the top dose activity change, negative = inhibition, actives largely listed as inhibitors; 330,000 tested, 0.01% active; AID 463254;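 note: potency is the fitted concentration of half-maximal effect; plate controls were DMSO wells for no effect and full inhibition by NEM control for full effect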
Target sequence (O75604 whole entry, looked up): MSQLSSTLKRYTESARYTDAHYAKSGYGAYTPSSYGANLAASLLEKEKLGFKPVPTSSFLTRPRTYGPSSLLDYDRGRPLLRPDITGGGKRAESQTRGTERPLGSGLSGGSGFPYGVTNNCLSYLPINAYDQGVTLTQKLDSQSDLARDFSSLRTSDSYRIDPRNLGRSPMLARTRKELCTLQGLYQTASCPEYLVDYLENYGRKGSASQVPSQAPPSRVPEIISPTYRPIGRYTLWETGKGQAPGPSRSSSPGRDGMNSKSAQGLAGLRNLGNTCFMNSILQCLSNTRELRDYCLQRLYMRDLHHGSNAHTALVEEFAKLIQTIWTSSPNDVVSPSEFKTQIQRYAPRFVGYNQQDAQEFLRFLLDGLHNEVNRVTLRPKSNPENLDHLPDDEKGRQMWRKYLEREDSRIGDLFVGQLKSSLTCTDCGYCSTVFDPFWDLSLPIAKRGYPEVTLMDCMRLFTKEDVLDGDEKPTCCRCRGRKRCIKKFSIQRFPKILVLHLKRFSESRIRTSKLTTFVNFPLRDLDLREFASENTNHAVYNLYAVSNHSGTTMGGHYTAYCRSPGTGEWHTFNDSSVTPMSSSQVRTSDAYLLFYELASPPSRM
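USP2 core (10nM final) preincubated 30min RT with compound in 20mM Tris-HCl pH 8.0, 2mM CaCl2, 2mM beta-mercaptoethanol, 0.05% CHAPS; 25nM Ub-CHOP2 plus 25nM reporter substrate added, fluorescence (Ex485/Em531) read after 60min.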
* = called active by the depositor; ? = inconclusive; · = no result given; [ ] = remark or other dose. This is a sample that favours compounds with a hit; in the whole collection about 1.9% have one here. Unless noted, calls come from the whole dose curve; as a rule, active = well fitted curve in the direction sought with a large enough effect; inconclusive = small, poorly fitted or top-dose-only effect, or another doubt; inactive = no such curve, though single readings can be large; an effect the other way counts as inactive or inconclusive.

SMILES	IL-2 act	ClpP mod	PKM2 act	Pin1 inhibitor	Integrin act MD	USP2a block
COc1ccc(CCn2c(=N)c(S(=O)(=O)c3ccc(Cl)cc3)cc3c(=O)n4ccccc4nc32)cc1	80.5*	-14.7%	·	?	0.0%	0.3%
Cc1cc(C)c2c(N)c(C(=O)Nc3ccccc3Br)sc2n1	2.2	4.3%	1.2%	2.2%	-1.7%	-1.4%
C=C1C=C(C(F)F)n2ncc(C(=O)Nc3ccc(Br)cc3C(F)(F)F)c2N1	·	1.9%	·	·	·	·
Cc1cc(=O)oc2c(C)c(OCC(=O)N(C)C)ccc12	-0.3	15.8µM*	-8.9%	-4.4%	-17.6%	2.0%
CCOc1ccc(CNC(=O)c2cnc3sc(N4CCOCC4)nn3c2=O)cc1OC	·	28.2µM*	·	-3.2%	·	·
Cc1ccc(NC(=O)Cn2c(=O)n(Cc3nc(C)no3)c(=O)c3cc4c(cc32)OCO4)c(Cl)c1	·	6.1%	·	0.1%	·	·
Cc1cccc2[nH]c3c(N4CCN(C(=O)c5ccco5)CC4)ncnc3c12	0.6	31.6µM*	27.9%	5.1%	-31.3%	-4.8%
COc1ccc2oc(C(=O)OCC(=O)Nc3ccc(NC(C)=O)cc3)c(C)c2c1	-5.4	25.1µM*	·	44.3%	10.7%	2.5%
CCC(=O)c1ccc(OCC(=O)Nc2nc(-c3cccnc3)cs2)cc1	-0.5	31.6µM*	·	?	5.6%	0.4%
Cc1ccc(S(=O)(=O)N2CCN(c3nc(C#N)nc4ccccc34)CC2)cc1	·	·	·	39.7%	·	·
COc1cccc(Cn2ncc3c4sc(C)cc4n(C)c3c2=O)c1	·	·	·	1.5%	·	·
N#Cc1nc(-c2cccc(Cl)c2)oc1NCc1cccnc1	1.3	2.24µM*	-4.2%	0.1%	-0.6%[7.66 µM]	1.1%
COCCNC(=O)C1(C(F)(F)F)C/C(=C/CCO)CCCO1 (stereo not given)	·	·	·	-10.0%	·	·
CC(C)Sc1nc2sc3c(c2c2nnc(SCC(=O)NCc4ccco4)n12)CCCC3	1.4	31.6µM*	-0.9%	?	-14.2%	1.0%
COc1cc(-c2ccc3ncnc(NCc4cccs4)c3c2)cc(OC)c1OC	·	·	·	31.1%	·	·
CCOC(=O)c1c(C(F)(F)F)nc2ncccn12	-0.1	25.1µM*	-4.4%	-11.9%	1.8%	5.0%
COc1ccccc1OCC(=O)N1CCC2(CC1)CC(=O)c1ccccc1O2	-2.0	22.4µM*	·	-6.1%	-8.1%	0.3%
O=C(NC1CCCCC1)N(CCN1CCCC1)Cc1cc2cc3c(cc2[nH]c1=O)OCCO3	-0.5	35.5µM*	-1.0%	29.3%	-25.9%	1.8%
N#Cc1ccccc1COC(=O)CCN=C1NS(=O)(=O)c2ccccc21	0.7	·	·	8.9%	?	-0.9%
COc1ccc(CC(=O)Nc2cc(=O)n(C)c(=O)n2C)cc1	1.6	0.1%	15.8µM*	-2.6%	-2.3%	1.9%
COC(=O)[C@@]1(Cc2ccc(F)cc2)[C@H]2c3cc(C(=O)N4CCCC4)n(Cc4ccc(C)c(F)c4F)c3C[C@H]2CN1C(=O)c1ccccc1	-0.9	0.9%	-12.1%	·	·	·
CSc1nc(NCc2ccccc2)c2c3c(sc2n1)CN(C)CC3	-3.0	14.1µM*	-5.8%	4.9%	-13.9%	-0.9%
COc1cc(-c2nc(-c3ccccc3)c(-c3cccs3)[nH]2)cc(OC)c1O	-0.7	28.2µM*	7.1%	0.8%	-3.8%	1.7%
O=C(O)c1cc(N2C(=O)C3C4C=CC(C4)C3C2=O)ccc1NCc1cccnc1 (stereo not given)	2.2	35.5µM*	-19.3%	0.9%	5.5%	-1.5%
O=C(NCc1ccc(Cl)cc1)c1cc2c(s1)-c1ccccc1SC2	·	31.6µM*	·	35.6%	·	·
SMILES	IL-2 act	ClpP mod	PKM2 act	Pin1 inhibitor	Integrin act MD	USP2a block
COc1cccc(CNC(=O)c2ccc(CS(=O)c3ccccc3)o2)c1 (stereo not given)	-3.6	-0.8%	·	-0.1%	-3.2%	1.4%
NC(=O)N1CCN(c2nc(-c3ccc(Br)cc3)cs2)CC1	·	·	·	-3.1%	·	·
CC1(C)OC(=O)C2(Cc3cc([N+](=O)[O-])ccc3N3CCCCCC32)C(=O)O1 (stereo not given)	·	-4.6%	·	18.6%	·	·
CCN(N=O)c1ccc(/C=C/c2ccnc3ccccc23)cc1	·	1.2%	·	·	·	·
CC(=O)Nc1ccc(SC[C@H](Cc2ccccc2)N2CC[C@@H](N)CCC2=O)cc1	·	-1.7%	·	·	·	·
COc1cc2c(NC3CCN(C)CC3)nc(N3CCCCC3)nc2cc1OCCOCCN(C)C	·	4.5%	·	·	·	·
NC(=O)COc1ccccc1C(=O)Nc1ccccc1	·	-1.7%	·	·	·	·
O=C1CC(=C(c2ccccc2)c2ccccc2)C(=O)N1CCN1CCN(c2cccc(Cl)c2)CC1	1.5	25.1µM*	-0.2%	26.3%	18.2%	-0.2%
COc1ccc(CCNc2ncnc3c2cnn3-c2ccc(C)c(Cl)c2)cc1	·	-13.9%	·	?	·	·
O=C1C(=O)C(c2ccc(O)cc2O)Oc2cc(O)cc(O)c21 (stereo not given)	·	-2.1%	·	-16.2%	·	·
NC(=O)c1ccc2nc(-c3ccccc3)c(-c3ccccc3)nc2c1	-0.2	4.0%	·	-3.0%	-3.3%	4.0%
CC1CC(C)CN(c2oc(-c3ccccc3F)nc2C#N)C1 (stereo not given)	-4.0	0.5%	·	1.7%	-12.7%	4.4%
CC1CCN(C(=O)c2ccccc2SCC(=O)NCC2CCCCC2)CC1	-4.7	22.4µM*	·	3.1%	-18.1%	0.1%
COc1ccc(CN2CC[C@H]3C=CC[C@@H](C(=O)Nc4ccc(Cl)cc4Cl)[C@H]3C2=O)cc1OC	·	-2.5%	·	·	·	·
CCN(CC)c1nc(C#N)cc(-c2ccc(OC)cc2)n1	-0.6	35.5µM*	0.2%	6.2%	8.7%	1.9%
Cc1cccc(N2CCN(c3nc4ccccc4c(=O)n3-c3ccc(Cl)cc3)CC2)c1C	·	17.8µM*	·	-0.6%	·	·
CCN1CCN(C(=O)Cn2c(-c3cccs3)cc3cc(Cl)ccc32)CC1	·	31.6µM*	·	0.8%	·	·
COc1cc2nc(NC3CCN(C)CC3)nc(NC3CCN(C)CC3)c2cc1OC	·	4.5%	·	·	·	·
CCOC(=O)C1CCN(C(=O)c2cc3cc4ccc(OC)cc4nc3o2)CC1	-2.1	3.6%	·	0.2%	24.4%	2.0%
CC(=O)Nc1ccccc1NS(=O)(=O)c1ccccc1NO	·	·	·	1.6%	·	·
Cc1nn(C)c(C)c1NC(=O)c1cc2nc(-c3ccco3)cc(C(F)(F)F)n2n1	0.9	·	4.8%	4.1%	2.2%	1.3%
Cc1cc2n(n1)C(c1cn(-c3ccccc3)nc1C)Nc1ccccc1-2 (stereo not given)	-1.4	2.51µM*	0.6%	-1.5%	4.3%	5.3%
Cc1ccc(CNc2ncnc(N)c2[N+](=O)[O-])cc1	-0.4	·	-2.4%	-10.9%	10µM*	0.9%
CCOC(=O)CNC(=O)CSc1nc2ncc(Br)cc2[nH]1	-0.2	15.8µM*	3.9%	-0.2%	12.6%	-0.5%
